An excerpt weighted towards active compounds, which were near 7.3% of everything screened.
AmpC no deterg: AmpC beta-lactamase inhibition without detergent | P00811 | AmpC nitrocefin hydrolysis, absorbance 480 nm, 0.0001% Triton | Potency, µM (highest dose often 57.1 µM), without a hit: top-dose activity change, negative = inhibition, most hits filed as inhibitors | hit rate 0.52% among 330,000;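 note: potency is the fitted concentration of half-maximal effect; plate controls were no compound for no effect and no enzyme for full effect; nearly all actives have a fitted effect of over 20% in size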
Target sequence (P00811 whole entry, looked up): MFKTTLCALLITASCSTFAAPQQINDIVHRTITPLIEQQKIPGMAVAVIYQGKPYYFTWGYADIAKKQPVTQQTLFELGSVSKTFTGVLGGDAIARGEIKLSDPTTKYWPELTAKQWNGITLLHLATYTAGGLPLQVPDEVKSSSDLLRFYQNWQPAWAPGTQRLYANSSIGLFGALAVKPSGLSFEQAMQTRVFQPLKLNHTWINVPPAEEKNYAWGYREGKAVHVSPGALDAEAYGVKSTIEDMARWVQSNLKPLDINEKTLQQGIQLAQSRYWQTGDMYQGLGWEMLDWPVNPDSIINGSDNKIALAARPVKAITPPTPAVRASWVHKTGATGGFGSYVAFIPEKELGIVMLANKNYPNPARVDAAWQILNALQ
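AmpC (5.3 nM in the dispensed reagent) in 20 mM phosphate pH 7.0 with 0.01% (detergent screen) or 0.0001% Triton X-100 was preincubated with compounds for 15 min at room temperature. Nitrocefin was then added from an 800 uM solution, and hydrolysis was followed at 480 nm.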
HCV inh: inhibitors of hepatitis C virus infection; Huh7.5.1 HCVcc-Cre infection, luciferase reporter, 44 h; Potency, µM (top dose mostly 41.8 µM), without a hit: at the top dose activity change, negative = inhibition, most hits filed as inhibitors; hit rate 3.4% among 340,000; note: potency is the fitted concentration of half-maximal effect
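Cells seeded at 1,000/well and cultured 4 h, then compounds added followed by HCVcc-Cre virus (~0.5 moi). After 44 h further culture, luciferase substrate was added, plates held 15 min at room temperature, and luminescence read for 15 sec.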
AmpC inh detg: AmpC beta-lactamase inhibition with detergent present | P00811 | AmpC hydrolysis of nitrocefin, absorbance 480 nm, 0.01% Triton | Potency, µM (series often up to 114 µM), without a hit: at the top dose activity change, negative = inhibition, hits mostly inhibitors | hit rate 0.041% among 370,000 | AID 485294;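 note: potency is the fitted concentration of half-maximal effect; 0% = no-compound wells and -100% = no-enzyme wells; nearly all actives have a fitted effect of over 25% in size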
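AmpC (5.3 nM in the dispensed reagent) in 20 mM phosphate pH 7.0 with 0.01% (detergent screen) or 0.0001% Triton X-100 was preincubated with compounds for 15 min at room temperature. Nitrocefin was then added from an 800 uM solution, and hydrolysis was followed at 480 nm.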
FMDV antiviral: foot and mouth disease virus antiviral activity | hit rate 1.2% among 410,000 | Potency, µM (titrated, usually from 57.9 µM), inactives show at the top dose activity change, negative = inhibition, hits mostly inhibitors | FMDV antiviral cell-based qHTS; calls by dose curve; tested in HEK293T cells; note: read-out not given here; potency is the fitted concentration of half-maximal effect; nearly all actives have a fitted effect of over 45% in size
HCMV inh: human cytomegalovirus inhibition; activity change, negative = inhibition, % at 57.5 µM; HFF cells, HCMV-luciferase reporter, 72 h; stronger effect = lower value; AID 1259415; hit rate 4.5% among 410,000; in the data active = activity change below about -60%; inconclusive = no clear call, values can overlap the other calls; inactive = above about -39%
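Steps: HFFs plated, 16 h 37C; compounds added; HCMV-luciferase added to MOI 1 PFU/cell; 72 h 37C; OneGlo reagent, 5 min room temperature; luminescence read, normalized to controls.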
An asterisk follows results filed as active; ? = inconclusive; / = no result given; [ ] = dose if it differs, or a comment. Unless noted, calls come from the whole dose curve; as a rule, active = well fitted curve in the direction sought with a large enough effect; inconclusive = small, poorly fitted or top-dose-only effect, or another doubt; inactive = no such curve, though single readings can be large; an effect the other way counts as inactive or inconclusive. Unless noted, % is set by controls: 0 for no effect and ±100 for the full control effect.

SMILES	AmpC no deterg	HCV inh	AmpC inh detg	FMDV antiviral	HCMV inh
CCOc1ccc(-c2nc(CSCC(=O)NC3CCCc4ccccc43)c(C)o2)cc1 (stereo unspecified)	-4.0%	17.8µM*	?	0.0%	-23.7
CCc1cc(C(=O)NCc2c(C)ncc3c2CCN(C(=O)C2=CCCC2)C3)no1	/	/	/	-7.2%	/
COc1ccc(CN2CCc3ccccc3C2)c(OC)c1	-15.4%	-1.6%	-5.7%	-3.4%	8.8
Cn1c(-c2cccnc2)cc2cnc(Nc3ccc(F)cc3)cc21	/	/	/	/	30.6
COc1ccc(NC(=S)N(CCN2CCOCC2)C2CCN(C(C)=O)CC2)cc1Cl	43.7%	6.5%	5.9%	8.6%	?
COc1ccc(OC)c(N(CC(=O)N2CCCCC2)S(=O)(=O)c2ccc(OC)c(OC)c2)c1	72.8%	10.3%	1.2%	61.7%	44.3
O=C(/C=C/c1ccc(Cl)cc1)N1CCC(c2nc3ccccc3o2)CC1	/	/	15.0%	7.1%	-28.3
CCOC(=O)c1c(-c2ccc3ccccc3c2)csc1NC(=O)CCCC(=O)O	31.9%	11.2%	?	-7.9%	-7.6
CCc1ccc(/C=C2\SC(=S)N(CCCC(=O)Nc3ccc(C(=O)O)cc3)C2=O)cc1	-30.9%	31.9%	-7.3%	-3.0%	-92.5*
Cc1nc2ccc(NC(=O)c3ccccc3)cc2s1	-13.5%	6.2%	1.6%	55.1%	28.6
COC(=O)c1ccc(N2C(c3ccsc3)=Cc3cc4c(cc3C2CC(=O)c2ccco2)OCO4)cc1 (stereo unspecified)	/	/	/	5.4%	-69.5*
Cc1cccc2c(N3CCCC3)nc(CNS(=O)(=O)c3ccc4ccccc4c3)nc12	/	/	/	3.7%	/
O=C1c2cccc3c(N4CCCCC4)ccc(c23)C(=O)N1c1ccc(O)cc1	-32.7%	-1.6%	0.1%	11.6%	-61.7*
COc1ccc2nc(C)cc(Nc3ccc(N4CCN(C)CC4)cc3)c2c1	1.2%	10µM*	-5.9%	-10.5%	-101.7*
CCC[C@H]1[C@H](NCc2cccs2)CC[C@@]23CCCN2C(=O)CCC[C@@H]13	/	/	/	/	6.1
CCOC(=O)[C@H]1[C@H]2COc3ccc(Cl)cc3[C@@H]2N2C(=O)c3ccc(Cl)cc3NC(=O)[C@@]12C	-26.4%	2.5%	?	?	-6.6
CC(=O)C(Sc1nnnn1-c1ccc(O)cc1)c1ccccc1 (stereo unspecified)	-45.2%	13.1%	1.8%	-15.3%	37.1
O=C(O)c1ccc(S(=O)(=O)NN=Cc2c[nH]c3ccccc23)cc1	/	/	/	-2.2%	6.7
COc1ccc(OC)c(NS(=O)(=O)c2ccc3[nH]c(=O)[nH]c3c2)c1	/	/	/	-18.1%	-102.5*
COc1cccc(NS(=O)(=O)c2ccc3c(c2)CCCN3C(C)=O)c1	-5.1%	-10.6%	-6.9%	/	-60.0*
COc1cc(NC(=O)c2cccc3c(-c4cccnc4)coc23)cc(OC)c1OC	/	/	/	12.6µM*	-39.3
COc1cc(Cl)ccc1NC(=S)N(CCN1CCOCC1)C1CCN(C(C)=O)CC1	58.0%	10.9%	6.4%	-1.3%	-100.9*
COc1ccc(N(CC(=O)Nc2ccc(Cl)cc2C)S(=O)(=O)c2ccccc2)c(OC)c1	/	/	3.4%	-10.4%	-71.3*
Cc1cccc(-c2ccc(NC(=O)C3CCN(CC4CC4)CC3)cc2)c1	-9.6%	10µM*	-9.6%	-23.1%	-11.4
CCc1nn2c(=O)cc(COC(=O)c3cccc(NC(=O)c4ccccc4Cl)c3)nc2s1	/	/	-0.5%	25.5%	49.1
COc1cc2c(cc1NC(=O)COC(=O)C1CC(=O)N(Cc3ccco3)C1)oc1ccccc12 (stereo unspecified)	20.5%	4.47µM*	?	49.2%	203.4
O=C(N/N=C/c1ccccc1C(=O)O)c1cccc(S(=O)(=O)Nc2cc(Cl)ccc2Cl)c1	12.6µM*	11.6%	-6.8%	-13.3%	-26.9
CN(C(=O)CCN1C(=O)S/C(=C\c2ccccc2)C1=O)C1CCS(=O)(=O)C1 (stereo unspecified)	-1.5%	9.6%	4.3%	-18.8%	4.5
COc1cc(C(=S)N2CCCC2)ccc1OS(=O)(=O)c1ccc(NC(C)=O)cc1	25.5%	10µM*	5.8%	20µM*	-36.2

Screening results as filed in PubChem BioAssay.
